In PubChem BioAssay (NCI):
About 83,000 compounds went through this panel and 20% of them were active in at least one assay; those are over-represented in the sample as a whole.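 Activity criterion: percent growth below 10, measured after cells in 96-well plates were exposed to a single compound concentration for 48 hours.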 Values without a mark were called inactive. Activity calls are given as the source filed them.

Columns and labels:
Experiment in all cases: NCI-60 one-dose screen, 48 h (100 = growth as untreated, 0 = no growth, -100 = all killed)
Details in all cases: 10 µM unless noted
NCI-H23 lung = system: NCI-H23 lung
NCI-H322M lung = system: NCI-H322M lung
HOP-62 NSCLC = system: HOP-62 NSCLC
NCI-H460 lung = system: NCI-H460 lung
HOP-92 NSCLC = system: HOP-92 NSCLC
NCI-H522 lung = system: NCI-H522 lung
A549/ATCC NSCLC = system: A549/ATCC NSCLC
786-0 renal = system: 786-0 renal
COLO 205 colon = system: COLO 205 colon
DU-145 prostate = system: DU-145 prostate
K-562 leukemia = system: K-562 leukemia
MALME-3M melanoma = system: MALME-3M melanoma
MDA-MB-231 breast = system: MDA-MB-231 breast
RXF 393 renal = system: RXF 393 renal
SF-268 CNS = system: SF-268 CNS
SF-295 CNS = system: SF-295 CNS
SF-539 CNS = system: SF-539 CNS
UACC-257 melanoma = system: UACC-257 melanoma
M14 melanoma = system: M14 melanoma
HCT-15 colon = system: HCT-15 colon

| SMILES | growth (NCI-H23 lung) | growth (NCI-H322M lung) | growth (HOP-62 NSCLC) | growth (NCI-H460 lung) | growth (HOP-92 NSCLC) | growth (NCI-H522 lung) | growth (A549/ATCC NSCLC) | growth (786-0 renal) | growth (COLO 205 colon) | growth (DU-145 prostate) | growth (K-562 leukemia) | growth (MALME-3M melanoma) | growth (MDA-MB-231 breast) | growth (RXF 393 renal) | growth (SF-268 CNS) | growth (SF-295 CNS) | growth (SF-539 CNS) | growth (UACC-257 melanoma) | growth (M14 melanoma) | growth (HCT-15 colon) |
| --- | --- | --- | --- | --- | --- | --- | --- | --- | --- | --- | --- | --- | --- | --- | --- | --- | --- | --- | --- | --- |
| COC(=O)/C(CCC=C(C)C)=C1\[C@@H](OC(C)=O)C[C@@]2(C)[C@H]1CC(=O)[C@H]1[C@@]3(C)CC[C@H](NCc4ccccc4)[C@@H](C)[C@@H]3CC[C@@]12C | 93.4% | 103% | 87.3% | 88.8% | 49.7% | 108% | 81.7% | 65.9% | 60% | 96.5% | 28.8% | 92.5% | 90.5% | 69.4% | 79.6% | 98.2% | 82.9% | 99.7% | 89.7% | 72.1% |
| CCOC(=O)c1ccc(N=Cc2sc(=O)[nH]c2O)cc1 | 98% | 101% | 95.4% | 101% | 90.1% | 93.7% | 96.6% | 98.4% | 104% | 103% | 103% | 91.2% | 95.5% | 102% | 88.3% | 94.1% | 94% | 96.9% | 97.9% | 99.1% |
| O=C1C(Cl)=C(NCc2ccco2)C(=O)c2ccccc21 | 37.3% | 115% | 37% | 54.5% | 103% | 75.9% | 47.4% | 113% | 84.8% | 15.6% | 70.6% | 54.6% | 68.1% | 101% | 103% | 75.8% | 115% | 58.7% | 77.4% | 81.3% |
| COc1ccc(/C=c2\sc3n(c2=O)NC2C(N=3)N(C)C(=O)N2C)cc1 (stereo not given) | 96.6% | 92% | 101% | 108% | 100% | 86.6% | 99.8% | 97.7% | 102% | 110% | 89.3% | 97.6% | 96.8% | 101% | 93.5% | 100% | 95.5% | 102% | 96.5% | 96.4% |
| CC(C)CCNCC(O)Cn1c2ccccc2c2ccccc21 (stereo not given) | 25.4% | 30.7% | 18.1% | 1.52% (active) | -13.7% (active) | 20.3% | 11.9% | 25.2% | 2.79% (active) | 9.71% (active) | 1.84% (active) | -12.3% (active) | 41.6% | 8.43% (active) | 30.7% | -40% (active) | 16.1% | 1.45% (active) | 11.8% | 14.9% |
| CCN1CCN(C(=S)SCC(=O)Nc2nc3ccc(C)cc3s2)CC1 | 99.2% | 103% | 99.7% | 113% | 92.5% | 29.1% | 103% | 118% | 103% | 113% | 104% | 105% | 104% | 108% | 107% | 106% | 117% | 116% | 124% | 103% |
| COc1ccc(Nc2cc(C)nc(NCc3ccccc3)n2)cc1 | 56% | 61.9% | 38.5% | 11.9% | 21.6% | 19.9% | 7.95% (active) | 34.1% | 3.51% (active) | 45.4% | 5.22% (active) | 13.6% | -18.1% (active) | -16.2% (active) | 47.8% | -30.7% (active) | 47.5% | 46.8% | 8.52% (active) | 26.1% |
| O=C1c2cc(Br)ccc2Oc2cc([N+](=O)[O-])ccc2N1c1ccc(I)cc1F | 93% | 103% | 102% | 102% | 101% | 96.2% | 82% | 104% | 123% | 105% | 101% | 99.8% | 101% | 94.5% | 93.1% | 98.2% | 101% | 97.6% | 91.8% | 97.7% |
| COc1ccc(OC)c(/C=C/C(=O)c2c(C)nc3ccccc3c2/C=C/c2ccccc2)c1 | 58.8% | 78.5% | 90.7% | 28.6% | 48.5% | 23.7% | 55.8% | 89.2% | 86.4% | 54.2% | 17% | 103% | 51.9% | 69.6% | 73.7% | 76% | 99.6% | 72% | 81.5% | 37.6% |
| O=C1Nc2ccccc2/C1=C/c1cccs1 | 92.5% | 84.6% | 83.5% | 92.5% | 75.3% | 95.2% | 95.2% | 94.1% | 107% | 103% | 114% | 93.6% | 94.5% | 97.9% | 94.1% | 101% | 86.7% | 100% | 97.3% | 78.8% |
| CCCSC1=NC2C(N(CC)C(=O)N2CC)N1/N=C/C=C/c1ccccc1[N+](=O)[O-] (stereo not given) | 46.5% | 57.5% | 49.8% | 5.1% (active) | 102% | 0.595% (active) | 35.8% | 33.4% | 0.744% (active) | 19.8% | 8.86% (active) | 74.3% | 22.6% | 0.465% (active) | 48.1% | 12.9% | -11.9% (active) | 70.8% | 1.77% (active) | 16.1% |
| COc1ccc(/C=C2/SC(=O)N(CC(=O)N3CCN(c4cc5c(cc4F)c(=O)c(C(=O)O)cn5C4CC4)CC3)C2=O)cc1 | 100% | 99% | 97.6% | 103% | 113% | 87.1% | 92.2% | 97.3% | 108% | 115% | 110% | 98.5% | 103% | 117% | 101% | 101% | 91.1% | 91.9% | 103% | 109% |
| O=C(N=Nc1c(O)[nH]c2ccccc12)c1oc2ccccc2c1CN1CCN(c2ccccc2)CC1 | -0.112% (active) | 33.2% | 7.31% (active) | -65.3% (active) | -12% (active) | 20.4% | -13.5% (active) | -83.2% (active) | 12.7% | -34.2% (active) | 16.5% | -64.6% (active) | 24.6% | -67.6% (active) | 10.8% | 13% | 8.4% (active) | 20.1% | -8.59% (active) | -8.29% (active) |
| COc1ccc(CCN2C(=O)CCSC2=S)cc1OC | 103% | 101% | 97.5% | 102% | 87% | 48.3% | 97.6% | 44.2% | 114% | 67.6% | 80.9% | 101% | 106% | 90.7% | 97.1% | 98.7% | 89.7% | 96.6% | 105% | 86.2% |
| CN1C(=O)N(C)C2(c3ccccc3)OC(=S)NC12c1ccccc1 (stereo not given) | 99.3% | 92% | 90.1% | 112% | 101% | 90.4% | 87.5% | 96.2% | 107% | 94.4% | 92.3% | 97% | 110% | 114% | 88.9% | 93.3% | 92.5% | 94.7% | 95.7% | 100% |
| COc1ccccc1CNC(=O)C1c2ccccc2C(=O)N(CC(C)C)C1c1cccs1 (stereo not given) | 76.6% | 69.8% | 62.6% | 55.6% | 76% | 41% | 60.7% | 75.1% | 46.1% | 71.2% | 16.4% | 46.4% | 19.6% | -2.16% (active) | 65.7% | -33.5% (active) | 63.4% | 96.2% | 61.6% | 30.8% |
